TbPYK inhibitor: inhibitors of Trypanosoma brucei pyruvate kinase; Q57TT1; TbPYK enzyme, Kinase-Glo Plus ATP luminescence, 45 min; 410,000 tested, 0.12% active; Potency, µM (highest dose often 76.8 µM), without a hit: at the highest dose activity, negative = inhibition, usual class: inhibitors; further: nearly all actives have a fitted effect of over 50% in size
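Readout: single end-point luminescence (Kinase-Glo Plus, 10 min). Reaction conditions were TbPYK/substrate plus 130 uM ADP, 45 min at RT, pH 7.2 TEA buffer. No-enzyme wells served as controls, and data were normalized before concentration-response fitting.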
Sm TGR block: inhibitors of Schistosoma mansoni thioredoxin glutathione reductase; Q962Y6; purified TGR, DTNB reduction, TNB absorbance 405 nm; 360,000 tested, 3% active; Potency, µM (doses to about 114 µM), for inactives: at the highest dose activity change, negative = inhibition, actives largely listed as inhibitors; AID 485364; further: nearly all actives have a fitted effect of over 60% in size
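Kinetic colorimetric format: TGR-catalysed, NADPH-driven DTNB reduction monitored via TNB absorbance. Enzyme dispensed at 20 nM; compound exposure 15 min at room temperature before reaction start.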
RE007 growth inh: less growth of the S. pombe RE007 Vpr strain. Potency, µM (series often up to 92.2 µM), without a hit: at the highest dose activity change, negative = less growth, actives largely listed as inhibitors. S. pombe RE007 Vpr strain, BacTiter-Glo ATP luminescence, 24 h. AID 651644. 360,000 tested, 0.21% active; active means well fitted falling curve with a large enough effect; inconclusive means small, poorly fitted or top-dose-only effect; inactive means no such curve, though single readings can be large or run the other way; further: nearly all actives have a fitted effect of over 50% in size
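Fission yeast RE007 carrying one integrated HIV-1 vpr copy, seeded at OD 0.01 in PMG+AL medium with 23 nL pinned compound. Grown 24 h at 30 degrees; viability read by BacTiter-Glo luminescence after 5 min.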
LmPK inhibitor: blocks Leishmania mexicana pyruvate kinase activity. 290,000 tested, 0.37% active. Potency, µM (titrated, usually from 57.5 µM), for the others: at the top dose activity change, negative = inhibition, usual class: inhibitors. purified LmPK, Kinase-Glo ATP luminescence, 1 h
Target sequence (Q27686 whole entry, looked up): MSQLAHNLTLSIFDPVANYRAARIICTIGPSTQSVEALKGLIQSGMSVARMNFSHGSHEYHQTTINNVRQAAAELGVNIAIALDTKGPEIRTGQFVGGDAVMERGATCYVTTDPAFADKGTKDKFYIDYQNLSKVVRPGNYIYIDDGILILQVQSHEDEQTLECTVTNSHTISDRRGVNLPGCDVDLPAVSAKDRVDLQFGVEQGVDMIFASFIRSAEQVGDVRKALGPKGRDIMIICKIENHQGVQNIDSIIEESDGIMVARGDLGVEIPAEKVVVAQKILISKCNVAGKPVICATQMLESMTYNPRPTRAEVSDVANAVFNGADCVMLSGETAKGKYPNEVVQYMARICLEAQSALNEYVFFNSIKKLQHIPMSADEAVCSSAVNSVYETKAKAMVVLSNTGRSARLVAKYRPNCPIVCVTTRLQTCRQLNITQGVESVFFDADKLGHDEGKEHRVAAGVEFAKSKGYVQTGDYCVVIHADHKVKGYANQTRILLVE
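ATP generated from ADP (0.1 mM) and PEP (0.5 mM) by 0.1 nM LmPK over 1 h at room temperature (pH 7.2 imidazole buffer) was detected by coupled luciferase luminescence. Values were normalized to uninhibited and no-enzyme wells.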
AMA1-RON2 inh: inhibitors of Plasmodium falciparum AMA1-RON2 interaction. AlphaScreen AMA1-biotinylated RON2 peptide binding. Potency, µM (titrated, usually from 58.2 µM), without a hit: at the highest dose activity change, negative = inhibition, hits mostly inhibitors. 360,000 tested, 0.2% active. AID 720542;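 further: 0% = vehicle wells and -100% = peptide control; nearly all actives have a fitted effect of over 45% in size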
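AMA1 (3D7) with his tag at 25 nM final met compounds first, then biotinylated RON2 peptide at 25 nM; detection used donor plus acceptor beads, 10 µg/mL apiece, read by AlphaScreen after 30 min at room temperature.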
The depositor's hits bear a star; ? = inconclusive; · = no result given. Most compounds without a hit are left out; they make up all but 3.2% or so of the library. Unless noted, the call rests on the fitted dose curve; in most records, active means well fitted curve in the direction sought with a large enough effect; inconclusive means small, poorly fitted or top-dose-only effect, or another doubt; inactive means no such curve, though single readings can be large; an effect the other way counts as inactive or inconclusive. Unless noted, on the % scale 0 is the no-effect control and ±100 the full control effect; potency means the concentration at half of the fitted maximal effect.

SMILES	TbPYK inhibitor	Sm TGR block	RE007 growth inh	LmPK inhibitor	AMA1-RON2 inh
CCCCNC(=O)CSc1nc(-c2ccc(OC)cc2)cc(C(F)(F)F)n1	-2%	11%	·	·	·
Cc1ccc(CNC(=O)Nc2ccc(F)cc2)n1C	-1%	14µM*	-8%	11%	10%
CC(=O)Nc1ccc2nc(CN3CCN(Cc4ccc(F)cc4)C(CCO)C3)ccc2c1 (centres undefined)	-2%	25µM*	-3%	6%	11%
COCCN(CCOC)Cc1c(O)ccc2c1O/C(=C\c1ccco1)C2=O	3%	3.5µM*	7%	2%	-21%
CN(C)C1C(=O)C(C(N)=O)C(=O)C2(O)C(=O)C3C(=O)c4c(O)cccc4C(C)(O)C3C(O)C12 (centres undefined)	-14%	·	·	·	·
O=C(O)c1ccc(NC(=S)NC(=O)c2cccc(COc3ccccc3)c2)cc1	-16%	25µM*	10%	-5%	64%
CCc1ccc(NC(=O)CSc2nc3ncccc3[nH]2)cc1	-6%	5%	·	·	·
Cc1ccc(-n2c(Cc3cccn3C)nnc2SCC(=O)N2CCN(c3ccccc3)CC2)cc1	-17%	40µM*	-3%	2%	-19%
Cn1c(Cc2ccccc2)nnc1SCC(=O)N1CCCCC1	3%	-3%	9%	-1%	-14%
COc1ccccc1-c1nc2c(c(SCC(=O)N3CCCCC3)n1)Cc1c(CO)cnc(C)c1O2	2%	?	8%	2%	-7%
COc1ccccc1OCc1n[nH]c(=S)n1Cc1ccccc1	4µM*	-3%	14%	-1%	69%
Cc1ccc(-n2nc3c(N4CCC(C(=O)NC5CCCCC5)CC4)nnc(C)c3c2C)cc1	4%	-5%	·	·	·
O=C(N/N=C/c1cc2c3c(c1O)CCCN3CCC2)c1ccccc1O	1%	?	?	6%	?
CCc1ccc(-c2nc(CS(=O)CC(=O)NC3CCCCCC3)c(C)o2)cc1 (centres undefined)	-24%	7.9µM*	2%	2%	1%
O=C(/C=C/c1cccnc1)c1ccc(F)c(F)c1	8%	28µM*	-55%	-2%	0%
Cc1cccc(CS(=O)(=O)Cc2ccc(C(=O)NCCN3CCCCC3C)o2)c1 (centres undefined)	-3%	35µM*	-9%	-5%	-6%
CCOC(=O)C1CCN(C(c2ccccc2OC)c2c(O)cc(C)n(CCOC)c2=O)CC1 (centres undefined)	-12%	7.1µM*	·	·	·
Cc1cc(C)cc(Nc2cc(C(=O)NC3CCC(C)CC3)c3ccccc3n2)c1 (centres undefined)	0%	-2%	·	·	·
O=C1N=c2ccccc2=C1c1sc(=O)[nH]c1O	?	1%	9%	10µM*	14%
Cc1ccc(S(=O)(=O)O/N=C2\CCCc3ccccc32)cc1	13%	-26%	5%	0%	11%
Cc1cc(NC(=S)Nc2cccnc2)ccc1Br	2%	18µM*	-3%	-1%	19%
Cc1cc(C)cc(NC(=O)c2sc3nc[nH]c(=O)c3c2C)c1	-8%	10%	·	·	·
O=C(Nc1ccc2nc(SCC(=O)N3CCCC3)sc2c1)c1ccccc1F	1%	3%	·	·	·
Cc1c(C(=O)OCc2ccccc2)[nH]c2c1C(=O)CC(c1ccco1)C2 (centres undefined)	-3%	?	-15%	4%	-21%
CCOC(=O)CCCCC(=O)c1[nH]c(=O)[nH]c1CN1CCOCC1	7%	-27%	-5%	-4%	9.5µM*
Cc1nc(Nc2ncc3c(n2)CC(C)(C)CC3=O)nc2ccccc12	5%	·	10%	·	-9%
CN(C)c1ccc(NC(=S)NC(=O)/C=C/c2ccco2)cc1	-3%	-16%	-9%	-1%	5%
COc1ccc(N2CCN(C(c3cc4cc(C)ccc4[nH]c3=O)c3nnnn3Cc3ccccc3)CC2)cc1 (centres undefined)	-3%	?	3%	-2%	-14%
